Where “and” joins values, the source holds several entries; their conditions need not be identical. Equal values may be shown once.
Legend:
[1] = molecular target: T1, Aurora kinase A (Homo sapiens) (UniProt O14965); conditions: at 1 µM;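 also: values are mean percent inhibition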
T1 sequence (whole entry): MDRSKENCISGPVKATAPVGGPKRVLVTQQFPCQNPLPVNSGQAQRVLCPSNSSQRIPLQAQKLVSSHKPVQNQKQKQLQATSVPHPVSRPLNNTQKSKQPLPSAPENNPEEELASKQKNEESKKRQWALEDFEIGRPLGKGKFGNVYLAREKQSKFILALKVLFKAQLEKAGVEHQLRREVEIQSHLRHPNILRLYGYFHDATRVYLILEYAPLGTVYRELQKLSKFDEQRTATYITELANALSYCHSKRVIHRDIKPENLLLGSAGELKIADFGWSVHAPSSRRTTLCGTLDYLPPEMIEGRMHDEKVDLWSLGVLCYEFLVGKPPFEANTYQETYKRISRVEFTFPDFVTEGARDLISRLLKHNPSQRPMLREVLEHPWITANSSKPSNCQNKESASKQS

[2] = molecular target: Aurora kinase B (Homo sapiens) (UniProt Q96GD4); conditions: at 0.1 µM
[3] = molecular target: Aurora kinase B (Homo sapiens) (UniProt Q96GD4); conditions: at 1 µM
[4] = molecular target: T2, Aurora kinase C (Homo sapiens) (UniProt Q9UQB9); conditions: at 0.1 µM
T2 sequence (whole entry): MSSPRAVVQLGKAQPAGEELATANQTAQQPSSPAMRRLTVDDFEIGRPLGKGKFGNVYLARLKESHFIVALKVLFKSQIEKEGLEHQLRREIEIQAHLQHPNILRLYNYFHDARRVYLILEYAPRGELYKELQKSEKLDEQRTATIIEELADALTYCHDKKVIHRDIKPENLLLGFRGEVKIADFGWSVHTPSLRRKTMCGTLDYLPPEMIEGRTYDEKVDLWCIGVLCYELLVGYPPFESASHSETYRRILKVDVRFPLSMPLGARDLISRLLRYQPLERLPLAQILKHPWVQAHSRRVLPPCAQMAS

[5] = molecular target: T2, Aurora kinase C (Homo sapiens); conditions: at 1 µM
[6] = molecular target: Serine/threonine-protein kinase 10 (Homo sapiens) (UniProt O94804); conditions: at 0.1 µM
[7] = molecular target: Serine/threonine-protein kinase 10 (Homo sapiens) (UniProt O94804); conditions: at 1 µM
[8] = molecular target: T3, Mitogen-activated protein kinase kinase kinase kinase 2 (Homo sapiens) (UniProt Q12851); conditions: at 0.1 µM
T3 sequence (whole entry): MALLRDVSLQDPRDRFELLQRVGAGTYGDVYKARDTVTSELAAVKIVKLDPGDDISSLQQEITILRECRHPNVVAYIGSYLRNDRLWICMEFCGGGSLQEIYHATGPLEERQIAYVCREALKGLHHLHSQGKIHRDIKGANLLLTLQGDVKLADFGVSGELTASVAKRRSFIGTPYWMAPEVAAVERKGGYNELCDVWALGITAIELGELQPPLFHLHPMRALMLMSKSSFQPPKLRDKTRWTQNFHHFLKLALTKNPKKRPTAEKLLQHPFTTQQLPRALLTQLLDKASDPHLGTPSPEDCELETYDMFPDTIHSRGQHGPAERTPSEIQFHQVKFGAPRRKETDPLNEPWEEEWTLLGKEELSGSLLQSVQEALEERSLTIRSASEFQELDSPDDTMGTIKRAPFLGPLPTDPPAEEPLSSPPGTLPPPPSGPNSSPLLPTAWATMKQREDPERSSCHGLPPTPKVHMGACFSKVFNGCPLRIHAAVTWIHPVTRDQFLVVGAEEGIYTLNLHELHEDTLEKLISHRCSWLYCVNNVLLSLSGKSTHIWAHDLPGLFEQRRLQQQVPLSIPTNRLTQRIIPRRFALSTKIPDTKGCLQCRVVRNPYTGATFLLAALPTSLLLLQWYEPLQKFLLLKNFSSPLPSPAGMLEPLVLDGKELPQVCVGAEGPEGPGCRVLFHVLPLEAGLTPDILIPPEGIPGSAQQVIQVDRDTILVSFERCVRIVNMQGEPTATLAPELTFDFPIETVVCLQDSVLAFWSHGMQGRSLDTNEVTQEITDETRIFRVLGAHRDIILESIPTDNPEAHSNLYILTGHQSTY

[9] = molecular target: T3, Mitogen-activated protein kinase kinase kinase kinase 2 (Homo sapiens); conditions: at 1 µM
[10] = molecular target: Mitogen-activated protein kinase kinase kinase kinase 4 (Homo sapiens) (UniProt O95819); conditions: at 0.1 µM
[11] = molecular target: Mitogen-activated protein kinase kinase kinase kinase 4 (Homo sapiens) (UniProt O95819); conditions: at 1 µM
[12] = molecular target: Dual specificity mitogen-activated protein kinase kinase 1 (Homo sapiens) (UniProt Q02750); conditions: at 0.1 µM
[13] = molecular target: Dual specificity mitogen-activated protein kinase kinase 1 (Homo sapiens) (UniProt Q02750); conditions: at 1 µM
[14] = molecular target: Misshapen-like kinase 1 (Homo sapiens) (UniProt Q8N4C8); conditions: at 0.1 µM
[15] = molecular target: Misshapen-like kinase 1 (Homo sapiens) (UniProt Q8N4C8); conditions: at 1 µM
[16] = molecular target: T4, Serine/threonine-protein kinase 4 (Homo sapiens) (UniProt Q13043); conditions: at 0.1 µM
T4 sequence (whole entry): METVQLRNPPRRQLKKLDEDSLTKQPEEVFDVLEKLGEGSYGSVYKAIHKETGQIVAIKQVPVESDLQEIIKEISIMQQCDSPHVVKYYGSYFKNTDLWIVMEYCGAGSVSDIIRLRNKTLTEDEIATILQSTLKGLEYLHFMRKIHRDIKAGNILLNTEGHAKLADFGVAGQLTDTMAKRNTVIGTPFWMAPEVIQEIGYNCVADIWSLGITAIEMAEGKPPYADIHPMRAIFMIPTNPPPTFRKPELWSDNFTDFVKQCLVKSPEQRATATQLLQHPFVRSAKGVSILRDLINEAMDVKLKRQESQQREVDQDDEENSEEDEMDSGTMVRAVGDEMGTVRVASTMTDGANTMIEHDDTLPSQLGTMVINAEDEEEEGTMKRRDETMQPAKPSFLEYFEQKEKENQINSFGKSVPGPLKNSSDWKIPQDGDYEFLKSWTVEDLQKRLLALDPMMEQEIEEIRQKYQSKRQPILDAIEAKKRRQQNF

[17] = molecular target: T4, Serine/threonine-protein kinase 4 (Homo sapiens); conditions: at 1 µM
[18] = molecular target: T5, Serine/threonine-protein kinase 3 (Homo sapiens) (UniProt Q13188); conditions: at 0.1 µM
T5 sequence (whole entry): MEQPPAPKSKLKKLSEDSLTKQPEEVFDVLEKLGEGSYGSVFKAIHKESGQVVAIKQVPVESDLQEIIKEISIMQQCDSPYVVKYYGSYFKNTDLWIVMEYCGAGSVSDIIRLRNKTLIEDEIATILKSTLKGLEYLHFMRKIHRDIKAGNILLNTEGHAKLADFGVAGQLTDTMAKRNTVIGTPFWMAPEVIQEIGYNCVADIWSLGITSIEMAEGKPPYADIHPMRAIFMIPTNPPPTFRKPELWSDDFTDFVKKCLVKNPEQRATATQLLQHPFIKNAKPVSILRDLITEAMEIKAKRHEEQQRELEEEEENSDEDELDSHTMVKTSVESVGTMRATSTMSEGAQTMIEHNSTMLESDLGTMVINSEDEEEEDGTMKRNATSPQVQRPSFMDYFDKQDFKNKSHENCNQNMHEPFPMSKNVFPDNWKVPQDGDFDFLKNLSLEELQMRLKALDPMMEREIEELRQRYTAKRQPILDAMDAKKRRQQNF

[19] = molecular target: T5, Serine/threonine-protein kinase 3 (Homo sapiens); conditions: at 1 µM
[20] = molecular target: Serine/threonine-protein kinase 26 (Homo sapiens) (UniProt Q9P289); conditions: at 0.1 µM
Chain of Serine/threonine-protein kinase 26 (Homo sapiens) (Q9P289 2-416 limits assumed): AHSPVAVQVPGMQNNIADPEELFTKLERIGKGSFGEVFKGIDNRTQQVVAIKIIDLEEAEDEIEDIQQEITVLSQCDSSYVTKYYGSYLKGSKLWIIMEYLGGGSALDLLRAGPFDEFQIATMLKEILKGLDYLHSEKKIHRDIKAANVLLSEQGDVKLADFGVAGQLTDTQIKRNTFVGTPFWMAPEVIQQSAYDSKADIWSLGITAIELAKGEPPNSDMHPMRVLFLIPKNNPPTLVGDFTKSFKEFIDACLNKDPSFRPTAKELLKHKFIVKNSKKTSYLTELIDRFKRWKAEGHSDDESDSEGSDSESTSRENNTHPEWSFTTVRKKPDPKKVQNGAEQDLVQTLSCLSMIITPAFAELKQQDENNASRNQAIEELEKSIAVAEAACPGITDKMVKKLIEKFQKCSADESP

Chain of Serine/threonine-protein kinase 10 (Homo sapiens) (O94804 whole entry, looked up): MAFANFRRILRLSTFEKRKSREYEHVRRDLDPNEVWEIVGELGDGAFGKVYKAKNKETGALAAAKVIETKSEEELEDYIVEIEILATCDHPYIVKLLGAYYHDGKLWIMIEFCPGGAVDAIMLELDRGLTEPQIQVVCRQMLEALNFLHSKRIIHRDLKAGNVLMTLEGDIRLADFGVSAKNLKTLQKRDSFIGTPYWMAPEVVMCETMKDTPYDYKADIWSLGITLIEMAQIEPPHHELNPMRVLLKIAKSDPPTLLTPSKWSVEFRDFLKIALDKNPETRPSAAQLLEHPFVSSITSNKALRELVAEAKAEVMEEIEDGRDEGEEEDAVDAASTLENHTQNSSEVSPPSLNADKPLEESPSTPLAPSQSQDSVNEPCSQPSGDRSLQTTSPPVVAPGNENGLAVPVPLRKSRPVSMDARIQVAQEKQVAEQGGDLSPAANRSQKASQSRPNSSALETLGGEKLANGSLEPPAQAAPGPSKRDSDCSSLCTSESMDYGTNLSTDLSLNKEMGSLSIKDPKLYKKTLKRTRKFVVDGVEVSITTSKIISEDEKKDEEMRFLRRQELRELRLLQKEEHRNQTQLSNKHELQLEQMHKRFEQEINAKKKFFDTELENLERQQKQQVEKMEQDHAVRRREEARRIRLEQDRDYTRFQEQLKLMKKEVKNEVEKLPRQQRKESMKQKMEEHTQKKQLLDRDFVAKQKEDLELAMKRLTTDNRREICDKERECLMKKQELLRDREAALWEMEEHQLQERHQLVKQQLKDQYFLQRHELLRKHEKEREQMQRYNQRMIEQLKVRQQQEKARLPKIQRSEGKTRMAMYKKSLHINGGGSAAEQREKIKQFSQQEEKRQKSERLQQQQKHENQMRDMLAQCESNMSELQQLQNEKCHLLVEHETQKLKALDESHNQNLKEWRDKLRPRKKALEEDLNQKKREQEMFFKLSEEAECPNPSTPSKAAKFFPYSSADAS
Chain of Misshapen-like kinase 1 (Homo sapiens) (Q8N4C8 whole entry, looked up): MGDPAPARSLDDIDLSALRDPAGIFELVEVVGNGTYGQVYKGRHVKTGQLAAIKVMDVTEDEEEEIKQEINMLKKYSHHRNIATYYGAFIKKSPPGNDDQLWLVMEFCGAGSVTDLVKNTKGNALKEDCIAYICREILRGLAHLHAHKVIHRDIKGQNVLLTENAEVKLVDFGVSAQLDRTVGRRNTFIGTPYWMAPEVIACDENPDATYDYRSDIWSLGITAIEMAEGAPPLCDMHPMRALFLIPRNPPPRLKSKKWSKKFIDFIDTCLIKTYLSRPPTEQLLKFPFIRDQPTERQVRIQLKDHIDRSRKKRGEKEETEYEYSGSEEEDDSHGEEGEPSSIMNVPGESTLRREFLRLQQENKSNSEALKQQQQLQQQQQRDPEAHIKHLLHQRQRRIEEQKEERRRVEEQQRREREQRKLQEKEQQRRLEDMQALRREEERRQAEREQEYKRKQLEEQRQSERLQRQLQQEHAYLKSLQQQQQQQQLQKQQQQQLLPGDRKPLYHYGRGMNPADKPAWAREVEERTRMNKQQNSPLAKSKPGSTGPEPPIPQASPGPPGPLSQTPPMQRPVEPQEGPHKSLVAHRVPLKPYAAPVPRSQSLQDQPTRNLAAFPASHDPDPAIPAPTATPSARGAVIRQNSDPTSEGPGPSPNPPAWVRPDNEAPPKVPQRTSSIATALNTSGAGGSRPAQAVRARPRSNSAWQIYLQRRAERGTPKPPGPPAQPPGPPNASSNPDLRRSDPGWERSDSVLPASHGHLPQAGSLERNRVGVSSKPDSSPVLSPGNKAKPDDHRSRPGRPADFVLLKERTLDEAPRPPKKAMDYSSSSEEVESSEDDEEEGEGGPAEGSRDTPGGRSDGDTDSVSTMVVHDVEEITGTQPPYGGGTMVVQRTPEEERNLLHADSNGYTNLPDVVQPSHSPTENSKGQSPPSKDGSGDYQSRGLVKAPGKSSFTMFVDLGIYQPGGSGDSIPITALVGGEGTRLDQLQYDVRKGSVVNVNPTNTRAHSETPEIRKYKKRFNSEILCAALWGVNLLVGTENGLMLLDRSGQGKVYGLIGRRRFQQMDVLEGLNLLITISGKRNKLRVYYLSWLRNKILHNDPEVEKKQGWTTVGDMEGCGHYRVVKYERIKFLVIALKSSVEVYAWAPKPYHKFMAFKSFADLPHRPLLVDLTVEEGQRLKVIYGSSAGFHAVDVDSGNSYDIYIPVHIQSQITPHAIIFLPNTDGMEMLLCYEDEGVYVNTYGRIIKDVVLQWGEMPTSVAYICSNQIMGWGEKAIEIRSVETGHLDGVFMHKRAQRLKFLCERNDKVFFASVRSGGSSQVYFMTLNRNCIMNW
Chain of Mitogen-activated protein kinase kinase kinase kinase 4 (Homo sapiens) (O95819 2-1239 limits assumed): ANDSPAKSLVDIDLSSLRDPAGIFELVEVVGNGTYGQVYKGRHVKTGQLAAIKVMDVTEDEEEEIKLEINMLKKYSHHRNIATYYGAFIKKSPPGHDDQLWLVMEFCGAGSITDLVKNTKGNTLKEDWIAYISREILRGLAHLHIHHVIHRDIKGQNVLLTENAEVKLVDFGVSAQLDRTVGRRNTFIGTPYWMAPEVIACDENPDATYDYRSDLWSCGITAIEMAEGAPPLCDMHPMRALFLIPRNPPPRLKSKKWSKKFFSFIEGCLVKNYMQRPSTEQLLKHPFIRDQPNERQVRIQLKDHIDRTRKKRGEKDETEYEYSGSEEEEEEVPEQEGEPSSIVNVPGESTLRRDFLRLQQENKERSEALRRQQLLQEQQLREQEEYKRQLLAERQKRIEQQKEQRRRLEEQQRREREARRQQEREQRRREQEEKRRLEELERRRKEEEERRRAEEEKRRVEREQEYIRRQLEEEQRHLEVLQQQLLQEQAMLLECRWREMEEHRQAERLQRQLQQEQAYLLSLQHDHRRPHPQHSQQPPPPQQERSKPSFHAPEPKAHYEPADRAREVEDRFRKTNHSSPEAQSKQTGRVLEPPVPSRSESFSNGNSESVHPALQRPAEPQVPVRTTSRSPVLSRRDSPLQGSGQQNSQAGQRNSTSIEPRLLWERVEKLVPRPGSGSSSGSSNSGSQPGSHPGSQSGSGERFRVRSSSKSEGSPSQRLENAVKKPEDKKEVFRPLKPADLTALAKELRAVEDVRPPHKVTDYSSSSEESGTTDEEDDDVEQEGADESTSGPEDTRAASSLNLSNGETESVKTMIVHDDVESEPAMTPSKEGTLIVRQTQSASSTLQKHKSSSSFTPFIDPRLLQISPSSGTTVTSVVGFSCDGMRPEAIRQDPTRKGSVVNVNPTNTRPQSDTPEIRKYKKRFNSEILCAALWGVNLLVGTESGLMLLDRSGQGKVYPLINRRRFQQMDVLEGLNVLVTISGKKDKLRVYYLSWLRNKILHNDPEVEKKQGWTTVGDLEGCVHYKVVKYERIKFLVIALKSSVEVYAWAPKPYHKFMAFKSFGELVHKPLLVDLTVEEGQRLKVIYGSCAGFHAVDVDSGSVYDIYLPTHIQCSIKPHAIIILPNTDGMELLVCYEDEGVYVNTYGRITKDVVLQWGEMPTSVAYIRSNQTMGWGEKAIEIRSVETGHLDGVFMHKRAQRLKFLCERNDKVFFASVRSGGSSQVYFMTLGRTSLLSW
Chain of Dual specificity mitogen-activated protein kinase kinase 1 (Homo sapiens) (Q02750 whole entry): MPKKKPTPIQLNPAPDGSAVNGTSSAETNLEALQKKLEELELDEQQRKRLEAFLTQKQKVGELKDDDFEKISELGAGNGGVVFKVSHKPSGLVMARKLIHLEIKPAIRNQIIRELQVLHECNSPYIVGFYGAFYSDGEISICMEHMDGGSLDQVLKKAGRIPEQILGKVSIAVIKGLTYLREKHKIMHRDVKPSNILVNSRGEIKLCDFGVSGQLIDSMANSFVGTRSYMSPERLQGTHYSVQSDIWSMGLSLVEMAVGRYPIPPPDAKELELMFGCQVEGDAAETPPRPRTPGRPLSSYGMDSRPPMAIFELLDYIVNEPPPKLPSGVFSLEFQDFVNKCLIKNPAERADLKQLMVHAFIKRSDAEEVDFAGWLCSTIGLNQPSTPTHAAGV
Chain of Aurora kinase B (Homo sapiens) (Q96GD4 whole entry): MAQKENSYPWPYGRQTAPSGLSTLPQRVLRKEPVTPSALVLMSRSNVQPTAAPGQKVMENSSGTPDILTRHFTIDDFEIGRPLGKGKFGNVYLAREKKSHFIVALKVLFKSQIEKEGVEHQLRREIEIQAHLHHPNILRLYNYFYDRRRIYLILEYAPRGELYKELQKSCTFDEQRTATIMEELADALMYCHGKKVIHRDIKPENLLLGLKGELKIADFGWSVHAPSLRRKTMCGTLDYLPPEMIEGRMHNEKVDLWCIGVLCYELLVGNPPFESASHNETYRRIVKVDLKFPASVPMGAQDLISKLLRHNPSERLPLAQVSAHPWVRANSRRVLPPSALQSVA

| SMILES | inhibition [1] | inhibition [2] | inhibition [3] | inhibition [4] | inhibition [5] | inhibition [6] | inhibition [7] | inhibition [8] | inhibition [9] | inhibition [10] | inhibition [11] | inhibition [12] | inhibition [13] | inhibition [14] | inhibition [15] | inhibition [16] | inhibition [17] | inhibition [18] | inhibition [19] | inhibition [20] |
| --- | --- | --- | --- | --- | --- | --- | --- | --- | --- | --- | --- | --- | --- | --- | --- | --- | --- | --- | --- | --- |
| CCS(=O)(=O)c1ccc(OC)c(Nc2ncc(-c3cccc(C(C)=O)c3)o2)c1 | 15.3% | 3.08% | 6.28% | 4.6% | -0.45% | 6.16% | 9.95% | -0.26% | 3.22% | 3.37% | 10.2% | 3.55% | 2.6% | 3.09% | 8.97% | 7.14% | 13.3% | 7.18% | 12.6% | -0.19% |
| CCCNc1cccc(-n2ncc3c(N/N=C/c4ccncc4)ncnc32)c1 | 70.7% | 14.3% | 43.8% | 17% | 58.5% | 6.3% | 28.4% | 1.16% | 3.57% | 9.69% | 44.1% | 1.7% | 2.07% | 5.44% | 35.9% | 4.12% | 12.3% | 5.92% | 9.89% | 1.77% |
| COc1c(C(N)=O)cc(-c2ccc(Cl)cc2)cc1-c1ccc(S(N)(=O)=O)cc1 | 3.86% | 2.21% | 3.28% | -0.05% | 0.52% | 5.14% | 6.24% | 0.59% | 2.11% | 6.38% | 5.7% | 3.99% | 3.65% | 6.03% | 7.24% | 2.89% | 4.76% | 5.08% | 4.15% | -1.15% |
| COC(=O)Nc1nc2ccc(Oc3ccc(NC(=O)Nc4cc(C(F)(F)F)ccc4F)cc3)cc2s1 | 7.02% | 5.4% | 30.8% | 9.05% | 50.4% | 24.5% | 55.4% | 10.7% | 28.6% | 2.18% | 8.34% | 0.28% | 1.52% | 2.27% | 6.19% | -0.61% | -1.63% | -0.86% | -0.3% | 0.45% |
| NS(=O)(=O)c1ccc(N/N=C2\C(=O)Nc3cccc(CCc4ccncc4)c32)cc1 | 20.6% | 3.64% | 7.9% | 5% | 8.21% | -0.95% | 0.03% | 1.75% | 3.46% | 4.39% | 16.9% | 1.96% | 3.3% | 4% | 10.8% | 31.3% | 48.9% | 20.1% | 29.8% | 10.5% |
| Cc1cc(O)cc(C)c1/C=C/c1cncc(C(=O)OC(C)(C)C)c1 | 14.9% | 3.41% | 6.42% | 0.94% | -1.91% | 5.45% | 17.5% | 2.5% | 7.97% | 7.27% | 15.2% | 4.02% | 3.99% | 6.01% | 9.55% | 3.56% | 8.26% | 2.81% | 6.28% | 0.35% |
| CC(C)c1ccc(-c2cc(-c3c[nH]nc3-c3ccccn3)ccn2)cc1 | 3.72% | 0.9% | 5.53% | 1.22% | -0.07% | 0.88% | 0.62% | 1.5% | 3.27% | 10.9% | 53.8% | 0.36% | 2.47% | 7.67% | 37.6% | 0.63% | -0.98% | 1.18% | 0.64% | 0.06% |
| CCn1c(-c2nonc2N)nc2cncc(C(=O)NCCNC)c21 | 5.14% | 2.77% | 1.83% | 0.6% | 5.56% | 11.8% | 18% | 0.67% | 3.62% | 4.46% | 11.3% | 4.81% | 3.62% | 7.39% | 10.8% | 3.84% | 6.56% | 5.96% | 7.27% | -3.72% |
| CC1=C(C(=O)Nc2ccc3[nH]nc(C)c3c2)C(c2ccc(C(F)(F)F)cc2)CC(=O)N1 (stereo not given) | 88.3% | 7.45% | 45.7% | 7.71% | 78.2% | 2.01% | 4.46% | 0.76% | 3.74% | 4.23% | 1.55% | 6.17% | 36.5% | 4.68% | 4.08% | 5.04% | 7.56% | 5.03% | 5.46% | -1.47% |
| Nc1nonc1-c1nc2cnccc2n1C1CC1 | 10.7% and -0.07% | 5.82% and -0.78% | 11.3% and 1.86% | 4.22% and -3.73% | 11.6% and -0.49% | 7.02% and 3.14% | 15.1% and 14.1% | 3.53% and 3.38% | 14.3% and 12.8% | 11.1% and 7.77% | 39.8% and 40% | 3% and 3.58% | 6.15% and 7.11% | 9.13% and 8.38% | 30.2% and 28.1% | 6.61% and 2.32% | 23.1% and 15.3% | 6.77% and 2.58% | 17.9% and 12.6% | -0.67% and -1.23% |

From ChEMBL document CHEMBL1961873, “Compounds: GSK PKIS; Assays: Nanosyn kinase panel” (2012)
